Of roughly 7,900 targets only a part is listed; those with a hit were picked by preference. About 0.6% of all pairs of compound and target were hits.
Key:
Test in all cases: log2 fold change, soluble protein after heating vs DMSO (PISA); higher = thermal stabilisation; K562 cells, 10 uM, 30 min; active = over 0.2 and 3.5 SD of the protein, either way, in both replicates (recomputed)
[1] = compound: CC[C@@H]1C(=O)N(C)c2cnc(Nc3ccc(C(=O)NC4CCN(C)CC4)cc3OC)nc2N1C1CCCC1
How it was run: (§1)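 Thermal stability values are relative to control samples and come from duplicates. They are expressed as log2 fold changes. For measurement, K562 cells (2×10^6 cells/mL) received 10 μM compound for 30 min, and aliquots were heated for 3 min over 48°C-58°C, pooled, and extracted at 4°C in PBS with 0.5% NP-40. Soluble protein, the supernatant after 21,000xg for 90 min, was quantified by TMTpro 16plex LC-MS/MS with equalised channel sums.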

volasertib = compound: CC[C@@H]1C(=O)N(C)c2cnc(Nc3ccc(C(=O)N[C@H]4CC[C@H](N5CCN(CC6CC6)CC5)CC4)cc3OC)nc2N1C(C)C [volasertib]
How it was run: as §1

[2] = compound: CC[C@H](C)N1C=C(C2=C(C=C(C=C21)C3=CN=C(C=C3)N4CCNCC4)C(=O)NCC5=C(C=C(NC5=O)C)C)C
How it was run: as §1

epoxomicin = compound: CC[C@H](C)[C@@H](C(=O)N[C@@H]([C@@H](C)O)C(=O)N[C@@H](CC(C)C)C(=O)[C@]1(CO1)C)NC(=O)[C@H]([C@@H](C)CC)N(C)C(=O)C [epoxomicin]
How it was run: as §1

[3] = compound: CCn1c(C(=O)N(C2CC2)C2CC2)cc2c3c(ncn3C)c(Nc3cc(C)n(C)n3)nc21
How it was run: as §1

[4] = compound: CCn1cc(-c2ccnc3[nH]c(-c4cccc(CN(C)C)c4)cc23)c(-c2ccc(NC(=O)N(C)C)cc2)n1
How it was run: as §1

[5] = compound: CN(C)CC(=O)Nc1ccc2[nH]c(=O)c3ccccc3c2c1
How it was run: as §1

rosiglitazone = compound: CN(CCOC1=CC=C(C=C1)C[C@H]2C(=O)NC(=O)S2)C3=CC=CC=N3 (racemic) [rosiglitazone]
How it was run: as §1

[6] = compound: CN1C2=C(C3=C1C(=O)N(N=C3)CC4=CC(=CC=C4)N)SC(=C2)S(=O)C
How it was run: as §1

[7] = compound: CN1CCC(CNc2ccc3ncc(-c4cccc(OC(F)(F)F)c4)n3n2)CC1
How it was run: as §1

Measured: log2 fold change

CSNK1A1 (UniProt P48729)
Chain of UniProt P48729 (P48729 whole entry, looked up): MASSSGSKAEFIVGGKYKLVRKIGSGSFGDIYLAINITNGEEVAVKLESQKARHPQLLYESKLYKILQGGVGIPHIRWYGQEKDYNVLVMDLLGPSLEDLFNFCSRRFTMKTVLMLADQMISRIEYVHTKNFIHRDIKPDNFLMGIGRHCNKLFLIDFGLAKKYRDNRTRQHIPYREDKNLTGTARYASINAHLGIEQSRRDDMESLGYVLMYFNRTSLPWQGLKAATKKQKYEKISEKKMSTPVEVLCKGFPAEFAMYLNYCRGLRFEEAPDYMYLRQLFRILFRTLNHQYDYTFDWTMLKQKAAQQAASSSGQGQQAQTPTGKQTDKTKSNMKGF
inactive: [1] -0.011 | volasertib -0.117 | [2] 0.057 | epoxomicin 0.046 | [3] -0.016 | [4] 0.008 | [5] -0.179 | rosiglitazone -0.028 | [6] 0.072 | [7] -0.067

CBR1 (UniProt P16152)
Chain of UniProt P16152 (P16152 whole entry, looked up): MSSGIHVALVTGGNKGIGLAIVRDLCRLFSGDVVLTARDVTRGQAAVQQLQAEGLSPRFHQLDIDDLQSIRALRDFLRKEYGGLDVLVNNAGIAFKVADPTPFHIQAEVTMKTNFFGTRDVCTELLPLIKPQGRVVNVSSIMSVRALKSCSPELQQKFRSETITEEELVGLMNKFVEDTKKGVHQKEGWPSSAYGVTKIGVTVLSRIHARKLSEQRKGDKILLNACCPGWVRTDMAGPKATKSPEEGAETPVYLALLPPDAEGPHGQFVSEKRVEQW
inactive: [1] -0.001 | volasertib -0.041 | [2] -0.017 | epoxomicin 0.06 | [3] -0.006 | [4] 0 | [5] 0.005 | rosiglitazone 0.013 | [6] -0.077 | [7] 0.077

COX20 isoform 2 (UniProt Q5RI15)
Chain of UniProt Q5RI15 (Q5RI15 whole entry, looked up): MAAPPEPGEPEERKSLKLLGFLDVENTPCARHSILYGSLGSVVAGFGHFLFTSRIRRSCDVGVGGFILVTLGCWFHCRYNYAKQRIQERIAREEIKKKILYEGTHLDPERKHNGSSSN
active: [4] 0.294
inactive: [1] -0.019 | volasertib 0.077 | [2] -0.01 | epoxomicin 0 | [3] 0.004 | [5] -0.038 | rosiglitazone 0.005 | [6] 0.002 | [7] 0.081

CRK (UniProt P46108)
Chain of UniProt P46108 (P46108 whole entry, looked up): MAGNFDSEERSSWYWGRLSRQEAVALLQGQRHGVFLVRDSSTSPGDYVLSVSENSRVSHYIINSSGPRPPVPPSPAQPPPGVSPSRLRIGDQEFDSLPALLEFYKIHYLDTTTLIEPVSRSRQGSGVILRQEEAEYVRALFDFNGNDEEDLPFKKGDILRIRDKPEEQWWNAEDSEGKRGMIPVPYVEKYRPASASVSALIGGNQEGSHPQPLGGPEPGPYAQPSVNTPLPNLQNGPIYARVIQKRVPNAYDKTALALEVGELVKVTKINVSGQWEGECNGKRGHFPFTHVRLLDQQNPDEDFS
inactive: [1] -0.059 | volasertib -0.085 | [2] 0.005 | epoxomicin 0.026 | [3] 0.002 | [4] -0.039 | [5] 0.002 | rosiglitazone 0.033 | [6] -0.028 | [7] -0.022

CSNK2A2 (UniProt P19784)
Chain of UniProt P19784 (P19784 whole entry, looked up): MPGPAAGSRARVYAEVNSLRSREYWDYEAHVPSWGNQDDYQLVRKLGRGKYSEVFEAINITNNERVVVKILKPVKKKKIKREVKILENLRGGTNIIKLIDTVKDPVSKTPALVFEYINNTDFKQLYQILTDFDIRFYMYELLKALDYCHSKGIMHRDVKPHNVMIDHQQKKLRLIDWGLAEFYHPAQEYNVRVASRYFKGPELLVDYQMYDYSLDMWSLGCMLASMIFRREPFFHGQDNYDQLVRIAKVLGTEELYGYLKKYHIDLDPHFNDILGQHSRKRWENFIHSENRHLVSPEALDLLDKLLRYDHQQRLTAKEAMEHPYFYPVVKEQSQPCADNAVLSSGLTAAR
active: [7] -0.244
inactive: [1] -0.053 | volasertib -0.122 | [2] 0.028 | epoxomicin 0.029 | [3] 0.01 | [4] -0.043 | [5] -0.006 | rosiglitazone 0.066 | [6] -0.038

CCZ1 (UniProt P86791)
Chain of UniProt P86791 (P86791 whole entry, looked up): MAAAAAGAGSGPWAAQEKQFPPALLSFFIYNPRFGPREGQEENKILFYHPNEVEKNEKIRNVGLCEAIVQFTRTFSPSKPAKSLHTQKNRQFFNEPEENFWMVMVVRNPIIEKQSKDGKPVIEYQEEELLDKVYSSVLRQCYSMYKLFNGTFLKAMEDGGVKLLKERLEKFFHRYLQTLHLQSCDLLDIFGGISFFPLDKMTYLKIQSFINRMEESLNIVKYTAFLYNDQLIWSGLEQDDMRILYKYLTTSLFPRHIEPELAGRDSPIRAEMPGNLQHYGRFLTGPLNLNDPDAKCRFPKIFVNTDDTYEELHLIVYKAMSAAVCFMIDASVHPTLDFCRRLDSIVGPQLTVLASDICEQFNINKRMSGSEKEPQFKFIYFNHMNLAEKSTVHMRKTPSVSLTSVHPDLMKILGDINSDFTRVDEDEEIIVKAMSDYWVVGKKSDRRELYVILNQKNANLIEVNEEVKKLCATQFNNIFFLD
inactive: [1] -0.199 | volasertib -0.113 | [2] -0.005 | epoxomicin 0.013 | [3] -0.011 | [4] 0.028 | [5] -0.002 | rosiglitazone 0.025 | [6] -0.002
active: [7] -0.256

CKB (UniProt P12277)
Chain of UniProt P12277 (P12277 whole entry, looked up): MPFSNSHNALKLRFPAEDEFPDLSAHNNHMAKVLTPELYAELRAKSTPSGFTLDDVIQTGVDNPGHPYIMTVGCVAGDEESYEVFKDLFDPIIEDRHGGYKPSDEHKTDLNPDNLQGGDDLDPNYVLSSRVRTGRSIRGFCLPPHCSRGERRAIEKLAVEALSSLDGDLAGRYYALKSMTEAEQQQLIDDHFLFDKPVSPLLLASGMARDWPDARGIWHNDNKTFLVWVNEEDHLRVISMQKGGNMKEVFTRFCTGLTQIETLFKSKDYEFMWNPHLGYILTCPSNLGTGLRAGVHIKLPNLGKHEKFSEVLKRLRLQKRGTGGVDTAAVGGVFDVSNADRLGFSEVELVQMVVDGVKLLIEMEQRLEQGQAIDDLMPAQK
active: volasertib 0.265
inactive: [1] 0.002 | [2] 0.008 | epoxomicin 0.044 | [3] 0.01 | [4] -0.108 | [5] 0.009 | rosiglitazone 0.03 | [6] -0.111 | [7] -0.056
